Experimental data from PubChem BioAssay (EPA / NIEHS).
Several values for one entry are separate records, joined by “and”; a condition that tells them apart may be missing. Equal values may be shown once. Records with an inconclusive call do not appear. Activity calls are given as the source filed them. The calls were made as follows: active = hit-call score of the fitted dose curve at least 0.9, where 1 is the maximum; inconclusive = response in the unintended direction; inactive = score below 0.9.

Assay: CCTE_Shafer_MEA_dev_bursting_electrodes_number: CCTE's Neural Network Formation Assay for Number of Bursting Electrodes, Shafer Lab (AID 2284043)
Description: CCTE_Shafer_MEA_dev assay is conducted using Axion Biosystems 48 well microelectrode array (MEA) plates and Maestro recording system. Each well of the MEA plate contains a grid of 16 microelectrodes embedded in the culture surface. Electrically active cells, such as neurons, can be cultured over the electrodes, and electrical activity in these cells can be recorded extracellularly. The spontaneous firing of neurons is captured from each electrode on a microsecond timescale providing both temporally and spatially precise data. […] The CCTE_Shafer_MEA_dev assay uses primary cultures of rat cortical neurons. Recordings are made on days post-plating 5, 7, 9 and 12. As these cultures mature over time, neural networks develop functional activity and form cohesive networks in which electrical activity can be highly coordinated. CCTE_Shafer_MEA_dev_bursting_electrodes_number is 1 of 19 assay components of the CCTE_Shafer_MEA_dev assay. It measures the number of electrodes in a well with a burst rate of at least 1 burst (temporally-clustered group of action potential firing) every 2 minutes during a recording in a microelectrode array (MEA) using Axion Biosystems Maestro 768 channel amplifier with the AxIS adaptive spike detector. To collapse across multiple recordings made on days post-plating 5, 7, 9 and 12, the trapezoidal area-under-the-curve of the component is calculated.Data from the assay component CCTE_Shafer_MEA_dev_bursting_electrodes_number was analyzed into 1 assay endpoint. This assay endpoint, CCTE_Shafer_MEA_dev_bursting_electrodes_number, was analyzed in the negative analysis fitting direction relative to DMSO as the negative control and baseline of activity. Using a type of functional reporter, gain or loss-of-signal activity can be used to understand electrical activity.
On the day prior to culture, each well was coated thoroughly with 150 uL of 0.05% polyethyleneimine (PEI, Sigma Cat P3143) in 50 mM HEPES (Sigma Cat H7523) at a pH of 8. The plate was incubated at 37C for one hour. PEI was rinsed out with 500 uL of sterile water three times. Plates were stored at 4C until the day of culture. This culture was plated at a seeding density of 1.5 x 10^5 cells/well on a 48-well MEA plate, prepared as described above. Cells were administered via a 25 uL media/laminin ([…]; Sigma Cat L2020-1MG) drop directly onto the microelectrode array, as adding the cells with the laminin results in better attachment than pre-coating with laminin. After 2 hours, an additional 475 uL of cortical media was added and the cells returned to the incubator. Exposure starts at day 0 of plating and is continued over twelve days of network development until the experiment is terminated. Cells are fed with fresh medium on DIV 5 and 9, following the recordings on those days. The entire volume of media in the well is exchanged and any vehicle or compound treatment is renewed. Complete details are found in OP-NHEERL/ISTD/SBB/TJS/2015-03-r0 (available on request, email shafer.tim@epa.gov). Measurement of the electrical activity is non-invasive, and recordings can be made from the same plate over multiple different days of the culture. In cortical neurons, this allows for the measurement of extracellular action potentials over the period during which networks form in the MEA plate.

Row | SMILES | outcome | AC50
1 | O=P(Oc1ccccc1)(Oc1ccccc1)Oc1ccccc1 | inactive | 
2 | OCC(F)(F)OC(F)(F)C(F)(F)OC(F)(F)CO | inactive | 
3 | O=C(O)C(F)(F)OC(F)(F)C(F)(F)OC(F)(F)C(=O)O | inactive | 
4 | O=C(O)C(F)(OC(F)(F)C(F)(F)C(F)(F)F)C(F)(F)F (stereo not given) | inactive | 
5 | CCCCC(CC)COC(=O)c1c(Br)c(Br)c(Br)c(Br)c1C(=O)OCC(CC)CCCC (stereo not given) | inactive | 
6 | CCOP(=S)(OCC)SCSCC |  | 76.1 µM (active) and 23.1 µM (active)
7 | CC(C)(C)c1ccccc1OP(=O)(Oc1ccccc1)Oc1ccccc1 |  | 16.4 µM (active) and 26.8 µM (active)
8 | OCC(F)(F)OC(F)(F)C(F)(F)OC(F)(F)C(F)(F)OC(F)(F)CO | inactive | 
9 | CCCCC(CC)COP(=O)(Oc1ccccc1)Oc1ccccc1 (stereo not given) | inactive | 
10 | O=S(=O)(c1ccc(O)cc1)c1ccc(O)cc1 | inactive | 
11 | ClC1=C(Cl)C2(Cl)C3C(Cl)C(Cl)CC3C1(Cl)C2(Cl)Cl (stereo not given) |  | 7.54 µM (active)
12 | O=C(O)C(F)(F)C(F)(F)C(=O)O | inactive | 
13 | CC(O)C(F)(F)C(F)(F)F (stereo not given) | inactive | 
14 | CCOc1ccc(C(C)(C)COCc2cccc(Oc3ccccc3)c2)cc1 |  | 8.06 µM (active)
15 | OCC(F)(F)OC(F)(F)C(F)(F)OC(F)(F)C(F)(F)OC(F)(F)F | inactive | 
16 | O=P1(N(CCCl)CCCl)NCCCO1 (stereo not given) | inactive | 
17 | c1ccc(OP(Oc2ccccc2)Oc2ccccc2)cc1 | inactive | 
18 | CO/N=C(/C(=O)OC)c1ccccc1COc1ccccc1C |  | 0.857 µM (active)
19 | C=CC(=O)OCC(F)(F)C(F)F |  | 4.87 µM (active)
20 | c1cc2c3c(cccc3c1)CC2 | inactive | 
